Only a selection was taken, and the strongest signals are over-represented in it overall.
Key:
Experiment in all cases: glycan array binding signal (z-score within array); higher = stronger binding
Conditions in all cases: glycan notation: IUPAC condensed, linker removed
[1] = biological target: Glc(a1-4)Glc(a1-4)Glc(a1-4)Glc
Summary of the method: (§1)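 Glycan array binding is given as a within-array Z-score, which can be read as non-binding when negative. The arrays, 3228 of them, came from the Consortium for Functional Glycomics database and were retained only where the protein sequence was available. Z-scores were averaged across arrays of the same protein sequence at different concentrations or buffers and across linkers.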

[2] = biological target: GlcNAc(a1-4)Gal(b1-3)GlcNAc
Summary of the method: as §1

[3] = biological target: GlcNAc(a1-4)Gal(b1-4)GlcNAc(b1-3)Gal(b1-4)Glc
Summary of the method: as §1

[4] = biological target: GlcNAc(b1-2)Man(a1-3)[GlcNAc(b1-2)Man(a1-6)]Man(b1-4)GlcNAc(b1-4)GlcNAc
Summary of the method: as §1

[5] = biological target: GlcNAc(b1-2)[GlcNAc(b1-6)]Man(a1-6)[GlcNAc(b1-2)Man(a1-3)]Man(b1-4)GlcNAc(b1-4)GlcNAc
Summary of the method: as §1

[6] = biological target: GlcNAc(b1-3)Gal(b1-4)GlcNAc(b1-2)[GlcNAc(b1-3)Gal(b1-4)GlcNAc(b1-6)]Man(a1-6)[GlcNAc(b1-3)Gal(b1-4)GlcNAc(b1-2)Man(a1-3)]Man(b1-4)GlcNAc(b1-4)GlcNAc
Summary of the method: as §1

[7] = biological target: GlcNAc(b1-3)Gal(b1-4)GlcNAc(b1-3)[GlcNAc(b1-3)Gal(b1-4)GlcNAc(b1-3)]GalNAc
Summary of the method: as §1

[8] = biological target: Man(a1-2)Man(a1-3)[Man(a1-2)Man(a1-6)]Man(a1-6)[Man(a1-2)Man(a1-2)Man(a1-3)]Man
Summary of the method: as §1

Man(b1-4)GlcNAc = biological target: Man(b1-4)GlcNAc
Summary of the method: as §1

[9] = biological target: Neu5Ac(a2-3)Gal(b1-3)GlcNAc(b1-2)Man(a1-3)[Neu5Ac(a2-3)Gal(b1-3)GlcNAc(b1-2)Man(a1-6)]Man(b1-4)GlcNAc(b1-4)GlcNAc
Summary of the method: as §1

[10] = biological target: Neu5Ac(a2-3)Gal(b1-3)GlcNAc(b1-4)Gal(b1-4)Glc
Summary of the method: as §1

[11] = biological target: Neu5Ac(a2-3)Gal(b1-4)GlcNAc(b1-3)Gal(b1-4)GlcNAc(b1-3)Gal(b1-4)GlcNAc
Summary of the method: as §1

[12] = biological target: Neu5Ac(a2-3)Gal(b1-4)GlcNAc(b1-6)[Gal(b1-3)]GalNAc
Summary of the method: as §1

[13] = biological target: Neu5Ac(a2-3)Gal(b1-4)[Fuc(a1-3)]GlcNAc(b1-3)Gal(b1-4)[Fuc(a1-3)]GlcNAc(b1-3)Gal(b1-4)[Fuc(a1-3)]GlcNAc
Summary of the method: as §1

[14] = biological target: Neu5Ac(a2-3)[Neu5Ac(a2-6)]GalNAc
Summary of the method: as §1

[15] = biological target: Neu5Ac(a2-6)Gal(b1-4)GlcNAc(b1-2)[Neu5Ac(a2-6)Gal(b1-4)GlcNAc(b1-6)]Man(a1-6)[Neu5Ac(a2-6)Gal(b1-4)GlcNAc(b1-2)Man(a1-3)][GlcNAc(b1-4)]Man(b1-4)GlcNAc(b1-4)GlcNAc
Summary of the method: as §1

[16] = biological target: Neu5Ac(a2-6)Gal(b1-4)GlcNAc(b1-3)Gal(b1-3)GlcNAc
Summary of the method: as §1

[17] = biological target: Neu5Ac(a2-6)Gal(b1-4)GlcNAc(b1-3)Gal(b1-4)GlcNAc(b1-6)[Gal(b1-3)]GalNAc
Summary of the method: as §1

[18] = biological target: Neu5Ac(a2-6)Gal(b1-4)GlcNAc(b1-3)Gal(b1-4)[Fuc(a1-3)]GlcNAc(b1-3)Gal(b1-4)[Fuc(a1-3)]GlcNAc
Summary of the method: as §1

[19] = biological target: Neu5Ac(a2-6)Gal(b1-4)GlcNAc(b1-3)[Neu5Ac(a2-6)Gal(b1-4)GlcNAc(b1-6)]GalNAc
Summary of the method: as §1

[20] = biological target: Neu5Ac(a2-6)Gal(b1-4)GlcNAc(b1-6)[Gal(b1-3)]GalNAc
Summary of the method: as §1

[21] = biological target: Neu5Ac(a2-6)GlcNAc(b1-4)GlcNAc
Summary of the method: as §1

[22] = biological target: Neu5Ac(a2-6)GlcNAc(b1-4)GlcNAc(b1-4)GlcNAc
Summary of the method: as §1

[23] = biological target: Neu5Ac(a2-8)Neu5Ac(a2-3)Gal(b1-4)Glc
Summary of the method: as §1

[24] = biological target: Neu5Ac(a2-8)Neu5Ac(a2-8)Neu5Ac(a2-3)Gal(b1-4)Glc
Summary of the method: as §1

[25] = biological target: Neu5Ac(a2-8)Neu5Gc(a2-3)Gal(b1-4)GlcNAc
Summary of the method: as §1

[26] = biological target: Neu5Gc(a2-3)Gal(b1-4)GlcNAc(b1-3)Gal(b1-4)GlcNAc(b1-2)Man(a1-3)[Neu5Gc(a2-3)Gal(b1-4)GlcNAc(b1-3)Gal(b1-4)GlcNAc(b1-2)Man(a1-6)]Man(b1-4)GlcNAc(b1-4)GlcNAc
Summary of the method: as §1

[27] = biological target: Neu5Gc(a2-8)Neu5Gc(a2-6)Gal(b1-4)GlcNAc
Summary of the method: as §1

B1: SfaEH (Escherichia coli), Q1RDG5 (protein)
chain: LLCRNNQTGQVFNSGDTSFRVNVSPVVQYDKSISVLDLSQLVSCQNEDSTGQNYDYLKILKGSGFSPALDTKTYGRLDFTSRPTGYARQLPLQFDLQVTEAFYQYGVWKPFPAKLYLYPAPGVFGKVINNGDLLATLYVNKFSTKGQEAGERNFTWRFYATNDVYIQTGTCRVSSNNVKVDLPSYPGGPVTVPLTVRCDQTQSVSYTLSGPVTGSGNTVFANTAASGSGGVGIQLSDNVGPVPAGQPRSLGQVGSSPVSLGLKASYALTGQASPTPGAVQSVINVTFSYN
- glycan array binding signal (z-score) [1]: -0.651
- glycan array binding signal (z-score) [2]: -0.403
- glycan array binding signal (z-score) [3]: -0.748
- glycan array binding signal (z-score) [4]: 0.345
- glycan array binding signal (z-score) [5]: -0.668
- glycan array binding signal (z-score) [6]: 2.3
- glycan array binding signal (z-score) [7]: 0.026
- glycan array binding signal (z-score) [8]: 0.008
- glycan array binding signal (z-score) (Man(b1-4)GlcNAc): -0.49
- glycan array binding signal (z-score) [9]: -0.547
- glycan array binding signal (z-score) [10]: -0.421
- glycan array binding signal (z-score) [11]: 7.11
- glycan array binding signal (z-score) [12]: 2.32
- glycan array binding signal (z-score) [13]: 0.9
- glycan array binding signal (z-score) [14]: 3.69
- glycan array binding signal (z-score) [15]: -0.534
- glycan array binding signal (z-score) [16]: -0.233
- glycan array binding signal (z-score) [17]: 0.079
- glycan array binding signal (z-score) [18]: -0.154
- glycan array binding signal (z-score) [19]: 2.22
- glycan array binding signal (z-score) [20]: 0.841
- glycan array binding signal (z-score) [21]: -0.508
- glycan array binding signal (z-score) [22]: 1.19
- glycan array binding signal (z-score) [23]: 0.69
- glycan array binding signal (z-score) [24]: 0.437
- glycan array binding signal (z-score) [25]: -0.786
- glycan array binding signal (z-score) [26]: -0.442
- glycan array binding signal (z-score) [27]: 2.33

Reference: the supplement of paper PMC8728848
